# Results from ChEMBL document CHEMBL4513216, “Probing the Open Global Health Chemical Diversity Library for Multistage-Active Starting Points for Next-Generation Antimalarials” (ACS Infect Dis, 2020).
# Out of some 65,000 compounds screened, about 2,100 (3.2%) showed an effect of 50% or more. The median lay at about -52%. This excerpt belongs to a sample that is enriched for strong results.
# Test system: Plasmodium falciparum
# Assay: Screen against P. falciparum Asexual Blood Stage (ABS), at 5uM
# Assay type: functional, Dd2
# Settings: tested at 5 uM
row,SMILES,INHIBITION [%]
1,Fc1cnc(N2CCCC3(CCN(Cc4cccs4)C3)C2)nc1 (stereo unspecified),69.4
2,Cc1cc(C)c2cc(CNC3CCCCC3)c3nn(C)c(=O)n3c2c1,79.7
3,c1cncc(-c2ccc3c(c2)CCC32CCN(Cc3ccco3)CC2)c1,73.9
4,Fc1cnc(N2CCCC3(CCN(Cc4ccco4)C3)C2)nc1 (stereo unspecified),78.2
5,CN(C)C(=O)CN1CCOCC2(C1)CN(c1ncccn1)CCO2 (stereo unspecified),-97
6,COc1ccc(CCNCc2ccco2)cc1OC,5.79
7,Cc1cccc(CN2CCN3C[C@H](Oc4cncnc4)C[C@H]3C2)n1,-87
8,O=C(NCc1cccnc1)[C@H]1CN2CCC1C[C@@H]2Cn1cc(CO)nn1 (stereo partly specified),-46.1
9,COc1ncccc1CN1CC[C@H]2O[C@@H](c3nnc(C)o3)CC[C@H]21,-71.9
10,Fc1cnc(N2CCOC3(CCN(Cc4ccsc4)CC3)C2)nc1,81.6
11,CC(C)c1ncc(Cl)c(C(=O)N2CCCN3CCCC3C2)n1 (stereo unspecified),-79
12,Cc1ccccc1CNCc1cc(Cl)ccc1O,75.4
13,Fc1cnc(N2CCCC3(CCN(Cc4ccsc4)C3)C2)nc1 (stereo unspecified),87.6
14,c1ccc(COC[C@@]23CCC[C@@H]2CN(Cc2ccccn2)C3)nc1,-56.9
15,c1cc(-c2n[nH]cc2-c2ccnc(N3CCCC3)n2)ccn1,81.1
16,COC[C@H]1CC[C@@H]2[C@@H](CCN2Cc2ccco2)O1,-128
17,CN1CCN(S(=O)(=O)c2ccc(Cl)c(Cl)c2)c2cnccc21,89.6
18,COC[C@H]1CC[C@@H]2[C@@H](CCN2Cc2ccccn2)O1,-7.67
19,Fc1cnc(N2CCCC3(CN(Cc4cccs4)CCO3)C2)nc1 (stereo unspecified),-78.4
20,Cc1cc(Cc2ccccc2)cc(C2CCCNC2)n1 (stereo unspecified),76.1
21,CN1CCN(S(=O)(=O)c2cccc(F)c2)Cc2cccnc21,-37.8
22,Cc1cc(N2CCCC(O)(CN(C)C)C2)c2cc3c(cc2n1)OCO3 (stereo unspecified),80.2
23,CCC(=O)NCC(=O)NC(Cc1ccccc1)c1sccc1C (stereo unspecified),85.5
24,O=C1[C@@H]2CN(Cc3ccccn3)C[C@H]2CCN1c1cncnc1,-99.9
25,Cn1ccc(CN2CCOCC23CCNCC3)n1,-75.7
26,Cc1nc(C2CCN(C)CC2)cc(N2CCOc3ccc(Cl)cc3C2)n1,70.7

row,SMILES,INHIBITION [%]
1,CC(Cn1cccn1)NCc1nc(-c2ccsc2)no1 (stereo unspecified),-40
2,CN1CCCCC1c1cncc(Cl)n1 (stereo unspecified),-143
3,Cc1nc(C2(NCc3cc(C#N)ccc3F)CCCCC2)no1,-10.8
4,CC(Cc1ccccn1)N(C)Cc1ccc2c(c1)CCO2 (stereo unspecified),8.31
5,Cc1ccc(-n2nnc(CC(=O)N3CCN(C(C)C)CC3)c2C)cc1,-42.3
6,Cc1cc(N2CCC(O)(CN(C)C)C2)c2cc3c(cc2n1)OCO3 (stereo unspecified),89.9
7,COc1ncc(CN2CCC3(CCCN(CC4CCC4)C3)C2)cn1 (stereo unspecified),-57.4
8,COc1ncccc1CN1CCC2[C@H]1CCN2CCN(C)C (stereo partly specified),53.9
9,Cc1c(CN2CCCC(C(=O)c3ccccc3)C2)cc(C#N)n1C (stereo unspecified),44.6
10,COc1ccccc1C1SCC(=O)Nc2c1c(=O)[nH]n2C1CCOCC1 (stereo unspecified),-116
11,Cc1nc(NCCC23CCCN2CCC3)cc(C2CCCNC2)n1 (stereo unspecified),-29.1
12,COc1cc(N2CC[C@@H]3[C@@H](CC2)OCCN3CC2CC2)ncn1,-53.8
13,Cc1cc(C2CCC2)nc(NCCC23CCCN2CCC3)n1,12.6
14,CSC(C)CCN1CCC(n2cc(C3CCCCC3)nn2)CC1 (stereo unspecified),78.4
15,CC(C)(N)C(=O)N1CCCC1c1cncc(Oc2ccccc2)n1 (stereo unspecified),78.6
16,CC(C)OCCNC1(c2ccc(F)cc2)CCOCC1,34.8
17,O=C(Nc1cccnc1)[C@@H]1C[C@H]2OCC[C@H]2N(Cc2nccs2)C1,-80.7
18,O=C(C1CCC1)N1CC[C@]2(O)CCN(Cc3ncccn3)C[C@@H]2C1,-55.6
19,O=C(c1ccccc1)C1CCN(Cc2cc3c(cc2O)CCC3)CC1,90.1
20,Cc1ccc(N2CCC3(CN(CCO)CCC3(F)F)C2)nn1 (stereo unspecified),-59.8
21,Cc1ccc(CN(CCCn2ccnc2)Cc2c(F)cccc2F)s1,81.5
22,CNC(=O)[C@H]1C[C@@H]2CN(Cc3cccnc3OC)C[C@@H]2N1C(C)=O,38.2
23,Cc1cc(Cc2cccc(C(F)(F)F)c2)cc(C2CCCNC2)n1 (stereo unspecified),93.9
24,Cc1oc(-c2ccco2)nc1CC(=O)N1CCN(CC(C)(C)O)CC1,-109
25,FC1(F)CCN(Cc2cccnc2)CC12CCN(c1ccccc1)C2 (stereo unspecified),85.3
26,OCCN1CCC(F)(F)C2(CCN(c3cccnc3)C2)C1 (stereo unspecified),-46.2

row,SMILES,INHIBITION [%]
1,COCC1CC2(CCNCC2)CN1c1ncccn1 (stereo unspecified),-33.8
2,Cc1cccc(CN2CCC3(CCN(c4ncccn4)CC3)C2=O)c1,76
3,c1cnc(N2CCCC3(CCN(Cc4ccsc4)C3)C2)nc1 (stereo unspecified),68.1
4,Cc1cc(C)c2c(NCCC34CCCN3CCC4)ncnc2n1,-48.6
5,Cc1cnc(N2CCOC3(CCCN(C)C3)C2)nc1 (stereo unspecified),14.9
6,Cc1cccnc1CN(C)CC1(O)CCCN(CC2CCCCC2)C1=O (stereo unspecified),44.3
7,CCOCC(O)CN1CCN(C(=O)Cc2ccccc2C)CC1 (stereo unspecified),-143
8,c1cncc(-c2ccc3c(c2)C2(CCNCC2)CC3)c1,71.1
9,CC1(C)C(C(=O)NCCC2CN(Cc3c[nH]cn3)CCO2)C1(C)C (stereo unspecified),-64.7
10,FC1(F)CCNCC12CCN(c1ncccn1)C2 (stereo unspecified),19.8
11,COc1ccc(C(=O)C2CCCN(Cc3cc(C)n[nH]3)C2)c(OC)c1 (stereo unspecified),-4.88
12,Cc1nc(N(C)C)nc2c1COCC21CCN(CC2CC2)C1 (stereo unspecified),50.3
13,Fc1cnc(N2CCCC3(CCN(Cc4ccoc4)C3)C2)nc1 (stereo unspecified),73.7
14,c1cncc(-c2ccc3c(c2)CCC32CCNCC2)c1,86.9
15,COCCN1CCC2(C1)CN(c1ncc(F)cn1)C2,-81.1
16,c1cnc(N2CCCC3(CCN(Cc4ccncc4)C3)C2)nc1 (stereo unspecified),-63.1
17,O=C(Cc1ccccn1)N1CCN2C[C@H](Oc3cncnc3)C[C@H]2C1,-1.9
18,Cc1c[nH]c(CN2CCC3(CCCN(Cc4ccc(F)c(F)c4)C3)C2)n1 (stereo unspecified),80.3
19,CN(C)c1ncc2c(n1)C1(CCN(CC3CC3)C1)COC2 (stereo unspecified),-2.79
20,c1coc(CN2CC[C@@H]3O[C@@H](COCc4ccncc4)CC[C@@H]32)c1,-70.4
21,c1cnc(N2CCOCC3(CN(Cc4ccsc4)CCO3)C2)nc1 (stereo unspecified),-62.3
22,Cc1cccc(CN2C[C@@H](NC(=O)C3CC3)[C@H]3OCCC[C@H]32)n1,-83.3
23,Cc1n[nH]c(C)c1CC(=O)N1CCN(C)C2(CCNC(=O)CC2)C1 (stereo unspecified),-115
24,O=C(c1ccco1)N1CCN2C[C@H](Oc3cncnc3)C[C@H]2C1,-20.6
25,COCCN1CCC2(COCc3c(C)nc(N(C)C)nc32)C1 (stereo unspecified),-49.6
26,COCCNC(=O)[C@H]1C[C@@H]2CCN(Cc3ccncc3)C[C@H]2O1,-49.6

row,SMILES,INHIBITION [%]
1,CC(C)c1cc(N2CCC3(CC2)CN(C)CCN3C)ncn1,-11.3
2,CN(C)c1ncc2c(n1)C1(CCN(Cc3ccccc3)C1)COC2 (stereo unspecified),27.6
3,NC1(c2nc(-c3ccccc3)cc(=O)[nH]2)CCCCC1,-0.415
4,FC(F)(F)c1nc(C2CCCNC2)no1 (stereo unspecified),-15.6
5,Cc1cccnc1CC(C)N(C)Cc1cccs1 (stereo unspecified),81.7
6,Cc1cc(CC(C)NC2CCSCC2)[nH]n1 (stereo unspecified),-36.2
7,Cc1noc(C)c1CN1C[C@@H]2C[C@@H](C)O[C@@H]2C1,-75.1
8,CCCNc1cc(-c2c[nH]nc2C2CCN(C(=O)C3CCC3)C2)ccn1 (stereo unspecified),92.5
9,Cc1cc(CN2CCC(C3CCN(CCc4ccccc4)CC3)C2)[nH]n1 (stereo unspecified),93.5
10,Cc1ccc(N2C[C@H]3CCN(Cc4ccncc4)C[C@H]3C2)nn1,-4.71
11,Cc1cnc(N2CC3(CCN(Cc4cccnc4)C3)C2)nc1,12.1
12,Cc1nc(-c2ccc(F)c(F)c2)cc(C2CCNCC2)n1,84.1
13,c1ccc(CN2CC[C@@H]3[C@@H](CO[C@@H]3CNc3ncccn3)C2)nc1,-169
14,CO[C@@H]1CC[C@H]2[C@H]1OCCN2Cc1ccccn1,-64.6
15,COc1ccc2c(c1)c(C(=O)Nc1nnn[nH]1)cn2C,10.8
16,CC(C)[C@H](CO)Nc1nccc(-c2c[nH]nc2-c2ccncc2)n1,83.9
17,O=C1[C@H]2CN(Cc3ccco3)C[C@H]2CN1c1cncnc1,-54.3
18,Cc1cnn(CC2CCCN2Cc2nc(C)c3ccccc3n2)c1 (stereo unspecified),78
19,CCCN1CCN(C(=O)Cc2cccnc2)[C@H]2CS(=O)(=O)C[C@H]21,-103
20,CO[C@@H]1CCN(Cc2ccccn2)[C@@H]2CN(Cc3ccco3)C[C@@H]21,81.6
21,Cc1cccc(Cc2cc(C)nc(C3CCCNC3)c2)c1 (stereo unspecified),80.1
22,c1ccc(COC[C@H]2CC[C@H]3[C@H](CCN3Cc3ccco3)O2)nc1,-63.4
23,COc1ccc(CN2CCC3(CCCN(c4ncc(F)cn4)C3)C2)cc1 (stereo unspecified),87.1
